# Measurements taken from PubChem BioAssay (NCATS).
# A number with no mark means an inactive call. Results filed as inconclusive are left out. Calls of active or inactive are those of the source.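 The calls were made as follows, unless noted: active = compounds whose dose series gives a full or clear partial fitted curve of increased nuclear translocation; inconclusive = weak partial curve or effect only at the top dose; inactive = no dose-dependent translocation response.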
# How the values were obtained:
# [1] = Stat Signaling Pathway (AID 446; active = well fitted curve in either direction with a large enough effect, not every such curve was filed as active;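 also: ME-180 cervical cancer cells given 40 pM IL-6 alongside compound; SIE-controlled beta-lactamase reporter measured as 460/530 nm FRET emission ratio; % is scaled to controls: 0 for no effect and ±100 for the full control effect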); conditions: ME-180 SIE beta-lactamase reporter, IL-6 stimulated, 5 h; at 17.2 µM (top of the series) unless noted
# Procedure, shortened: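 FRET read-out (405 nm excitation, 460/530 nm emission) of a beta-lactamase reporter under a STAT-inducible element in ME-180 cervical carcinoma cells. Cells with compound receive 40 pM IL-6 for 5 h. Values are normalised to AC90 stimulation and AC90 JAK-inhibitor controls.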
# [2] = target: Glucocorticoid receptor (Homo sapiens) (UniProt P04150); assay: GR-GFP Redistribution (AID 450); also: potency is read from the fitted curve at half-maximal effect
# [3] = target: Glucocorticoid receptor (Homo sapiens) (UniProt P04150); assay: GR-EFC Redistribution (AID 451; calls by dose curve; also: potency is read from the fitted curve at half-maximal effect); conditions: CHO-K1 GR-EFC translocation, beta-gal luminescence, 2 h
# Procedure, shortened: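 CHO-K1 cells expressing nuclear EA and GR-ED fragments of b-gal; compounds titrated up to 46 uM final, 2 h at 37 C. GR nuclear translocation read as complemented b-gal luminescence after 1 h RT detection.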
# [4] = target: 3',5'-cyclic-AMP phosphodiesterase 4B (Homo sapiens) (UniProt Q07343); assay: qHTS Assay for Inhibitors of PDE-IV (AID 607; active = well fitted activation curve with a large enough effect in the main read-out, with a control signal flat, not every such curve was filed as active; also: % of control where 0% means no effect)
# Procedure, shortened: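 Cell-based read-out of cAMP via a modified cyclic nucleotide-gated channel and membrane potential dye (535/590 nm) in HEK293 cells expressing PDE4 endogenously. Compounds tested up to 22.9 uM final; 100 uM RO 20-1724 reference.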
# [5] = qHTS Assay for Identification of Small Molecule Antagonists for NFkB Signaling Pathway (AID 895; active = well fitted inhibition curve with a large enough effect in the signal ratio, with a control signal flat, not every such curve was filed as active; the % refers to the signal ratio; also: potency is read from the fitted curve at half-maximal effect)
# Procedure, shortened: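 ME-180 NFkB-bla cells (beta-lactamase under NFkB response element), plated overnight, treated with compound then 10 pM TNF alpha (about EC50) for 5 hrs at 37 C. LiveBLAzer FRET read at 460/530 nm emission, 405 nm excitation.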
# [6] = target: Muscarinic acetylcholine receptor M1 (Rattus norvegicus) (UniProt P08482); assay: qHTS Assay for Antagonists of Acetylcholine Muscarinic M1 Receptor: Kinetic Measurement of Intracellular Calcium Response (AID 943; active = well fitted curve in the direction sought with a large enough effect; an effect the other way counts as inactive or inconclusive;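 also: Fluo-4 calcium signal as peak divided by basal fluorescence over 4 min; nearly all actives have a fitted effect of over 75% in size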)
# Procedure, shortened: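 Antagonism measured as reduction of carbachol-evoked (EC80, 100 nM final) calcium flux in rat M1-CHO cells after 10 min compound exposure. Fluo-4 signal read kinetically; ratio of maximal to basal fluorescence.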
# [7] = target: Pyruvate kinase (Leishmania mexicana) (UniProt Q27686); assay: qHTS Validation Assay for Inhibitors of Leishmania Mexicana Pyruvate Kinase (AID 945; active = well fitted curve in the direction sought with a large enough effect; an effect the other way counts as inactive or inconclusive;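 also: 0% = DMSO only neutral control wells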)
# Procedure, shortened: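 Read-out: luminescence from PKLight stop/detection reagent, data normalized to DMSO. Reaction: 0.2 nM E451W LmPYK, 0.5 mM PEP, 0.1 mM ADP, pH 7.2, 1 h room temperature.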
# [8] = target: Pyruvate kinase PKM (Homo sapiens) (UniProt P14618); assay: qHTS Assay for Activators of Human Muscle Pyruvate Kinase (AID 954; active = well fitted curve in the direction sought with a large enough effect, not every such curve was filed as active;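 also: 0% = uninhibited enzyme and -100% = no enzyme or full thiadiazolimine inhibition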)
# Procedure, shortened: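 ATP production by PKM2 detected via luciferase luminescence after 1 h room-temperature reaction (0.1 nM enzyme, PEP at Km 0.5 mM, ADP 0.1 mM, pH 7.2 imidazole buffer). Inhibition scaled to no-enzyme control; activation referenced to 0.3 nM enzyme wells.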
# [9] = target: Alpha-galactosidase A (Homo sapiens) (UniProt P06280); assay: Counterscreen for Glucocerebrosidase Inhibitors: qHTS Assay for Human alpha-Galactosidase at pH 4.5 (AID 992; active = well fitted curve in the direction sought with a large enough effect; an effect the other way counts as inactive or inconclusive; also: 0% is about no effect)
# Procedure, shortened: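 Fluorogenic 1536-well qHTS at pH 4.5 (citrate, Tween-20): 2 nM enzyme, 80 uM 4-MU-alpha-galactoside, 20 min room temperature, NaOH/glycine stop. Titration 0.7 nM to 77 uM, data normalized to no-enzyme and full-activity controls, Hill-fitted AC50.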
# Sequence of Glucocorticoid receptor (Homo sapiens) (P04150 whole entry, looked up, the tested form may be a part): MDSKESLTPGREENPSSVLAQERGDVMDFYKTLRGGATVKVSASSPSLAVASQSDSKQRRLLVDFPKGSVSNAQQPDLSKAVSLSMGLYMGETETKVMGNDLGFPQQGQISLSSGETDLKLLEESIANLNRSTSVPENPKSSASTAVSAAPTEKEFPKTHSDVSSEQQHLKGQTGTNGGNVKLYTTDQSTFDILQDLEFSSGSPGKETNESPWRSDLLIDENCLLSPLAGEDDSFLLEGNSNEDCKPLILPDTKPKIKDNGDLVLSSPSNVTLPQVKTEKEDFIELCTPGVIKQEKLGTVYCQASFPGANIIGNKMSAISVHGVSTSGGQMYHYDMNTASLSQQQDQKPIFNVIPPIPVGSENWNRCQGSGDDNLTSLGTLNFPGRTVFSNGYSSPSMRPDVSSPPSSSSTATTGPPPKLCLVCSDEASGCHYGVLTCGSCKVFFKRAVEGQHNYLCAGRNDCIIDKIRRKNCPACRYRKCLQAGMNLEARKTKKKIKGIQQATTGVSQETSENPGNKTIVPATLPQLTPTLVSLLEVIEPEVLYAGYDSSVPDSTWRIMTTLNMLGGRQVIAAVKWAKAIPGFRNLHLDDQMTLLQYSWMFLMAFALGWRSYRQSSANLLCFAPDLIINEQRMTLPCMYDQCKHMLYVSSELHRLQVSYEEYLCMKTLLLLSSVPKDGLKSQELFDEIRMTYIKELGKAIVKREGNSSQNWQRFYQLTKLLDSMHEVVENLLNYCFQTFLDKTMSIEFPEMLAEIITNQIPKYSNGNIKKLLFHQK
# Sequence of 3',5'-cyclic-AMP phosphodiesterase 4B (Homo sapiens) (Q07343 whole entry, looked up): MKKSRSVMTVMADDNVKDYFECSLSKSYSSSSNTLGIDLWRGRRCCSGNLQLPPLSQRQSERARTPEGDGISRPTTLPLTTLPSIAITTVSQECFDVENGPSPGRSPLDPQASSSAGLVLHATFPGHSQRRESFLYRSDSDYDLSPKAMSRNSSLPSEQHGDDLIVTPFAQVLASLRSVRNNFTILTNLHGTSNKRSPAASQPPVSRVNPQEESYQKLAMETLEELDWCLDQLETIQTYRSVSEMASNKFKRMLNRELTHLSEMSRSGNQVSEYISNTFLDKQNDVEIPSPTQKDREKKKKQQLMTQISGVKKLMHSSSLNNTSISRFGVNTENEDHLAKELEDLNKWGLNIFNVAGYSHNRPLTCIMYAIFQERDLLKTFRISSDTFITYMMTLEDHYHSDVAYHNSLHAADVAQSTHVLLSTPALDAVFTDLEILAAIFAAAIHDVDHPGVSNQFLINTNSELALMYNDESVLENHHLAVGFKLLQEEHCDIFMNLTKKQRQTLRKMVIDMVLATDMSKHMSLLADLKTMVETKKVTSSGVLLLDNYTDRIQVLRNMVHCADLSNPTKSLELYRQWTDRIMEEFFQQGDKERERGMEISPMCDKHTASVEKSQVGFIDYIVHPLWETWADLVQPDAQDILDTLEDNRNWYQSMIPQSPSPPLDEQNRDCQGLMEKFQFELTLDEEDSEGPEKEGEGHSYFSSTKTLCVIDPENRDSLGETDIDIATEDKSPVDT
# Sequence of Pyruvate kinase (Leishmania mexicana) (Q27686 2-499 E452W): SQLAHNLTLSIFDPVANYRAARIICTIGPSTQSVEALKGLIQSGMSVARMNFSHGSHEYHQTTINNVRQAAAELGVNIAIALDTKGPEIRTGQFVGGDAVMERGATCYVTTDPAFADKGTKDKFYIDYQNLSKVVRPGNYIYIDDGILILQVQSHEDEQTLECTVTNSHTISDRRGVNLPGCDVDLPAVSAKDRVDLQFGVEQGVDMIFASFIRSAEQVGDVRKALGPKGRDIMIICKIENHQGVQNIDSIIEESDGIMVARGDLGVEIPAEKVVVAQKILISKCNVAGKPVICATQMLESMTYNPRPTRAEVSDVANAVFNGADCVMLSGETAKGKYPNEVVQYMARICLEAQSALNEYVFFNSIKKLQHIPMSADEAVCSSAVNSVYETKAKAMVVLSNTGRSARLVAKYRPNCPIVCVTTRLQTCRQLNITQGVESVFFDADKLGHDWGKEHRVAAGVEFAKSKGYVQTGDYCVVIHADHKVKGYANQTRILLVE
# Sequence of Pyruvate kinase PKM (Homo sapiens) (P14618 whole entry, looked up): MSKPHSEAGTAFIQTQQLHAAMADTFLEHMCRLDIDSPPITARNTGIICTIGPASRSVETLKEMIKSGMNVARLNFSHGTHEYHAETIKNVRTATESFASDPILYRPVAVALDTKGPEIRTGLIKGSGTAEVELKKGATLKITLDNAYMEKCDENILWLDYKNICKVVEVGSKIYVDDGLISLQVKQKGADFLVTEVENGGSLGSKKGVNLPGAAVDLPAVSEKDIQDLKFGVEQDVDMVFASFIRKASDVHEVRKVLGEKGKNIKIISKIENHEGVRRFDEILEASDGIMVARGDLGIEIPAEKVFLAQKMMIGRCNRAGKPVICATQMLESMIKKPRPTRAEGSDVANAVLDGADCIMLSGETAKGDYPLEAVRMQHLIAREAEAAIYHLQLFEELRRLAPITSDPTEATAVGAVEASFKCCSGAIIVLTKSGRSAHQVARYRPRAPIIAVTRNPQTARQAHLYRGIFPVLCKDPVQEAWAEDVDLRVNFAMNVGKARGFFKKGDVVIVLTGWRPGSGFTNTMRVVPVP
# Sequence of Alpha-galactosidase A (Homo sapiens) (P06280 whole entry, looked up): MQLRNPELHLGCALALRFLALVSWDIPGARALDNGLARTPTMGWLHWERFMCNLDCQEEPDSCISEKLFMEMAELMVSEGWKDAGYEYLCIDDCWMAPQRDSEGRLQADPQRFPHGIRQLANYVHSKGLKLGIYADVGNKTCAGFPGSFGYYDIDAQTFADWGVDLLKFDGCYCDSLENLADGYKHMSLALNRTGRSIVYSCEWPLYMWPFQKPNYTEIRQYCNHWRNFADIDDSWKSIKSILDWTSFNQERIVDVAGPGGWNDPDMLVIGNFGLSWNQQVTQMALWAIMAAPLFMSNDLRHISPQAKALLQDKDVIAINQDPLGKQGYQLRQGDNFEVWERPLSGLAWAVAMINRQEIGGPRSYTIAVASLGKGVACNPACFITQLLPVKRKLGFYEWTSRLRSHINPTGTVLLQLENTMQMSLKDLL
# Sequence of Muscarinic acetylcholine receptor M1 (Rattus norvegicus) (P08482 whole entry, looked up): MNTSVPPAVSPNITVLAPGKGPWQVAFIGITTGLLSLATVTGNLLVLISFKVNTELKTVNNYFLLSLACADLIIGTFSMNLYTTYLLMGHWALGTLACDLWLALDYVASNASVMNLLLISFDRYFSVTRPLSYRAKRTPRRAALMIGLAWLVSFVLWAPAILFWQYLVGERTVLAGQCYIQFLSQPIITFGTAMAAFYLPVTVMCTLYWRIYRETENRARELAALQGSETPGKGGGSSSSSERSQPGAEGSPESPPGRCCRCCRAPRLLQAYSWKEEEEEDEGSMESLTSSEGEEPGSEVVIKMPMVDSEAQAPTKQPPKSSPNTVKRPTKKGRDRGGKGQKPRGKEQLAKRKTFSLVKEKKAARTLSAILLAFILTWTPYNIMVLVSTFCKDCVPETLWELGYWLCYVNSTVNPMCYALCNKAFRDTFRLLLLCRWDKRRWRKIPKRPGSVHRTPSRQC
structure (smiles),measurement,setting,value
Cc1cc(N2C(=O)C(=O)/C(=C(/O)c3ccc(F)cc3)C2c2ccc(F)cc2)no1 (centres undefined),"activity, negative = inhibition",[1],-24.4%
same,Potency,[2],> 20.6 µM
COc1cc(C(=O)OCCN2CCCCC2)ccc1O,"activity, negative = inhibition",[1],4.68%
same,Potency,[2],> 20.6 µM
Cc1cc(C)n(S(=O)(=O)/C=C/c2ccccc2)n1,"activity, negative = inhibition",[1],-7.25%
same,Potency,[2],> 20.6 µM
Fc1ccccc1-c1nc(N2CCCCC2)c2ccccc2n1,"activity, negative = inhibition",[1],-21.5%
same,Potency,[2],> 20.6 µM
CCOc1ccccc1N1CCN(c2nc3ccccc3nc2C(C#N)C(=O)OC(C)C)CC1 (centres undefined),"activity, negative = inhibition",[1],-13.8%
same,Potency,[2],> 20.6 µM
Clc1ccccc1CN(Cc1ccccc1)c1ncnc2nc[nH]c12,"activity, negative = inhibition",[1],-10.3%
same,Potency,[2],> 20.6 µM
Cn1c(NCC(O)c2ccccc2)nc2c1c(=O)n(Cc1ccc(Cl)cc1)c(=O)n2C (centres undefined),"activity, negative = inhibition",[1],-24.9%
same,Potency,[2],> 20.6 µM
N#Cc1nc(COc2ccc(Br)cc2)oc1N1CCCC1,"activity, negative = inhibition",[1],3.52%
same,Potency,[2],> 20.6 µM
Cc1cc(/C=c2/sc3nc4ccccc4n3c2=O)c(C)n1-c1ccccn1,"activity, negative = inhibition",[1],-5.6%
same,Potency,[2],> 20.6 µM
COc1ccc(Nc2cc(C)nc(-n3nc(C)cc3C)n2)cc1,"activity, negative = inhibition",[1],-13%
same,Potency,[2],> 20.6 µM
COC(=O)c1cccc(Nc2cc(C)nc(-c3ccccc3O)n2)c1,"activity, negative = inhibition",[1],-15.1%
same,Potency,[2],> 20.6 µM
C=CCOc1nc(-c2ccncc2)nc2ccccc12,"activity, negative = inhibition",[1],12.7%
same,Potency,[2],> 20.6 µM
COC(=O)c1[nH]c2cc(OC)ccc2c1NC(=O)CN1CCN(c2cccc(C)c2)C(C)C1 (centres undefined),"activity, negative = inhibition",[1],-21.4%
same,Potency,[2],> 20.6 µM
COc1ccc(N2CCN(C3CC(=O)NC3=O)CC2)cc1 (centres undefined),"activity, negative = inhibition",[1],17.5%
same,Potency,[2],> 20.6 µM
N=c1c2c(-c3ccccc3)c(-c3ccccc3)n(Cc3ccccc3)c2ncn1CCCn1ccnc1,"activity, negative = inhibition",[1],9.95%
same,Potency,[2],> 20.6 µM
CCOc1ccc(C2=Nn3c(nnc3-c3ccccc3OC)SC2)cc1,"activity, negative = inhibition",[1],-10.6%
same,Potency,[2],> 20.6 µM
CC(NC(=O)CSc1nc2c(cc1C#N)CN(C)CC2)c1ccccc1 (centres undefined),"activity, negative = inhibition",[1],-4.3%
same,Potency,[2],> 20.6 µM
CCCCc1c(O)nc(SCCN(C)C)n(-c2ccccc2)c1=O,"activity, negative = inhibition",[1],2.07%
same,Potency,[2],> 20.6 µM
CC1(C)CC(=O)C2=C(C1)Oc1nc3ccccc3cc1C2C(C#N)C#N (centres undefined),"activity, negative = inhibition",[1],-93% (active)
same,Potency,[2],> 20.6 µM
CCOc1ccc(/C(O)=C2/C(=O)C(=O)N(c3cc(C)on3)C2c2ccc(C(=O)OC)cc2)cc1 (centres undefined),"activity, negative = inhibition",[1],-18.4%
same,Potency,[2],> 20.6 µM
CCCOc1ccc(Cl)cc1CN1CCOCC1,"activity, negative = inhibition",[1],8.53%
same,Potency,[2],> 20.6 µM
O=c1c2sc3nc(N4CCOCC4)c4c(c3c2ncn1Cc1ccco1)CCCC4,"activity, negative = inhibition",[1],-14.9%
same,Potency,[2],> 20.6 µM
N#CC1=C(SCc2ccccc2)NC2=C(C(=O)CCC2)C1c1ccc2c(c1)OCO2 (centres undefined),"activity, negative = inhibition",[1],-5.66%
same,Potency,[2],> 20.6 µM
N#Cc1ccc(-c2ccco2)nc1SCC(=O)c1ccc(Cl)cc1,"activity, negative = inhibition",[1],-9.2%
same,Potency,[2],> 20.6 µM
O=C(O)CCc1cc(I)c(Oc2ccc(O)c(I)c2)c(I)c1,"activity, negative = inhibition",[1],-5.45%
same,Potency,[2],> 20.6 µM
CCC(=O)Oc1ccc(/C(CC)=C(\CC)c2ccc(OC(=O)CC)cc2)cc1,"activity, negative = inhibition",[1],-21.2%
same,Potency,[2],> 20.6 µM
CCN(CC)c1ccc2c(C)c(-c3ccc(N)cc3)c(=O)oc2c1,"activity, negative = inhibition",[1],14.8%
same,Potency,[2],> 20.6 µM
COc1cccc(-c2nc(N3CCCCC3)c3ccccc3n2)c1O,"activity, negative = inhibition",[1],-5.07%
same,Potency,[2],> 20.6 µM
CCCCc1ccc(NC(=O)CSC2=C(C#N)C(c3ccco3)C3=C(CCCC3=O)N2)cc1 (centres undefined),"activity, negative = inhibition",[1],-23.6%
same,Potency,[2],> 20.6 µM
N#CCSc1nc2c(c(=O)n1Cc1ccco1)C1(CCCC1)Cc1ccccc1-2,"activity, negative = inhibition",[1],-1.5%
same,Potency,[2],> 20.6 µM
CC1(C)Cc2c(c(N3CCOCC3)nc3sc4c(NCc5ccco5)nnnc4c23)CS1,"activity, negative = inhibition",[1],-26.9%
same,Potency,[2],> 20.6 µM
COc1ccccc1N1C(=O)C2ON(c3ccccc3)C(c3ccc(N(C)C)cc3)C2C1=O (centres undefined),"activity, negative = inhibition",[1],-10.2%
same,Potency,[2],> 20.6 µM
Fc1ccc2[nH]c3c(N4CCN(c5ccccc5)CC4)ncnc3c2c1,"activity, negative = inhibition",[1],-93.2% (active)
same,Potency,[2],> 20.6 µM
CSc1nc2[nH]c3c(c2c2ncnn12)CCCC3,"activity, negative = inhibition",[1],-26.5%
same,Potency,[2],> 20.6 µM
CCN(CC)CCOC(=O)c1c(C)n(C)c2ccc(OC)cc12,"activity, negative = inhibition",[1],11.9%
same,Potency,[2],> 20.6 µM
N#C/C(=N\O)c1nc(-c2ccccc2)cs1,"activity, negative = inhibition",[1],9.7%
same,Potency,[2],> 20.6 µM
Cc1c(C)c2cc(Cl)c(O)c(CN3CCN(C)CC3)c2oc1=O,"activity, negative = inhibition",[1],11.1%
same,Potency,[2],> 20.6 µM
Cc1coc2c(O)cc3c(c12)OC1(N2CCCCC2)C(=O)NCCCC31 (centres undefined),"activity, negative = inhibition",[1],-21.8%
same,Potency,[2],> 20.6 µM
CCC1(C)Cc2c(sc3c2c(=O)n(C)c2nnc(SCC(=O)c4ccc(Cl)cc4)n32)CO1 (centres undefined),"activity, negative = inhibition",[1],-5.38%
same,Potency,[2],> 20.6 µM
N#C[C@@H](Cc1ccc(O)c(O)c1)C(=O)N1CCc2ccccc21,"activity, negative = inhibition",[1],26% [at 38 µM]
same,Potency,[2],> 46 µM
same,Potency,[3],> 46 µM
same,Potency,[4],inactive
same,Potency,[5],10 µM (active)
same,Potency,[6],inactive
same,Potency,[7],inactive
same,outcome,[8],inactive
same,outcome,[9],inactive
COC(=O)c1ccc(Cn2cnc3c(sc4nc(N5CCOCC5)c5c(c43)CCCC5)c2=O)o1,"activity, negative = inhibition",[1],-11.4%
same,Potency,[2],> 20.6 µM
CC(C)OC(=O)c1c2nc3ccccc3nc2n2c1[nH]c(=O)c1ccccc12,"activity, negative = inhibition",[1],-17%
same,Potency,[2],> 20.6 µM
O=C(CCN1CCCC1Cc1ccccc1)c1ccc2c(c1)OCCO2 (centres undefined),"activity, negative = inhibition",[1],14.7%
same,Potency,[2],> 20.6 µM
Cc1nc(SCC(=O)c2ccccc2)c(C#N)c(-c2ccco2)c1C(=O)NCc1ccco1,"activity, negative = inhibition",[1],-21.3%
same,Potency,[2],> 20.6 µM
CN(C)c1nc(OCCNC(=O)Nc2ccccc2)nc(N(C)C)n1,"activity, negative = inhibition",[1],-7.19%
same,Potency,[2],> 20.6 µM
COc1ccc(CCn2c(C)cc3c(c2=O)C(c2ccc4c(c2)OCO4)C(C#N)=C(N)O3)cc1OC (centres undefined),"activity, negative = inhibition",[1],-21.6%
same,Potency,[2],> 20.6 µM
